The nature of experiment [1]: UWB1.289 ovarian carcinoma cell growth inhibition, synergistic combos for chromothripsis tumors, BGB or cisplatin combos (AID 1671456).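 Note: cells exposed to compound for four days; 0% = vehicle DMSO and 100% = killing by high DMSO.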 The following applies: UWB1.289 ovarian carcinoma cells, stronger effect = higher value.
A short description of experiment [2]: LFS_MB_2R medulloblastoma cell growth inhibition, synergistic combos for chromothripsis tumors, cisplatin combos (AID 1671457).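 Note: cells exposed to compound for four days before readout.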 The following applies: LFS_MB_2R medulloblastoma cells, stronger effect = higher value.
The nature of experiment [3]: MDA-MB-436 breast carcinoma cell growth inhibition, synergistic combos for chromothripsis tumors, BGB or cisplatin combos (AID 1671458; call rule not given here;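 note: cells exposed for 96 hours; 0% = vehicle DMSO and 100% = killing by high DMSO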). The note with it: MDA-MB-436 breast carcinoma growth inhibition, drug combinations, stronger effect = higher value.
A short description of experiment [4]: UWB1.289_BRCA1 ovarian cancer growth, cell-based, BGB or cisplatin combinations (AID 1671459). The following applies: UWB1.289 BRCA1 ovarian carcinoma, drug combinations, stronger effect = higher value.
Experiment [5] in a line: human astrocyte viability loss, single and combined drugs, cytotoxicity control for chromothriptic childhood tumor combination screen, cell-based, BGB or cisplatin IC20 combos (AID 1671460).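 Note: cells exposed to compounds for 96 hours before viability readout; 0% = vehicle and 100% = killing control.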 The following applies: Human astrocytes, drug combinations, stronger effect = higher value.
Experiment [6] can be described thus: growth inhibition of BT084 medulloblastoma cells, cell-based, ICGC_MB145, cisplatin and BGB IC40 combos (AID 1671461).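 Note: cells exposed to drugs for 96 hours; 0% = vehicle DMSO and 100% = high DMSO full killing control.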 The following applies: drug combinations, stronger effect = higher value.
Experiment [7] can be described thus: growth inhibition of RCMB18 medulloblastoma cells, cell-based, cisplatin and BGB IC40 combos (AID 1671462).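 Note: cells exposed to compound for four days.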 The note with it: stronger effect = higher value.
The nature of experiment [8]: growth inhibition of CRL1545 osteosarcoma cells, cell-based, cisplatin and BGB IC20 combos (AID 1671464).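 Note: cells exposed to compound for 96 hours before readout; 0% = vehicle DMSO and 100% = high DMSO killing control.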 The following applies: stronger effect = higher value.
Experiment [9] concerns F380Y. The experiment can be described thus: modulators of BK channel variants, profiling panel, selectivity assay, cell-based, U2OS BacMam, thallium flux, beta subunits (AID 1259406;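 active = thallium flux through the channel raised or lowered by more than 3 SD from vehicle-only wells, actives on both sides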;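 note: initial slope of Thallos dye fluorescence rise after thallium is added; log ratio against the mean of 0.3% DMSO vehicle wells on the same plate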). The following applies: at 30 µM.
For experiment [10], the system named is F380Y/beta1. Described as above. The note with it: at 30 µM.
[11] abbreviates: measured here: inhibition with BGB combination, at 0.05 µM.
Where [12] appears, read: measured here: inhibition with cisplatin combination, at 0.05 µM.
Setting [13] is: measured here: combination with cisplatin, at 0.5 µM.
Where [14] appears, read: measured here: combination with cisplatin, at 5 µM.
Setting [15] is: measured here: BGB combination, at 0.5 µM.
Where [16] appears, read: measured here: BGB combination, at 5 µM.
The mark [17] stands for this setting: measured here: cisplatin combination, at 0.5 µM.
Setting [18] is: measured here: cisplatin combination, at 5 µM.
[19] abbreviates: BGB combination, concentration series, at 5 µM.
Setting [20] is: cisplatin combination, concentration series, at 5 µM.
Setting [21] is: measured here: combo with BGB IC20, at 0.5 µM.
Where [22] appears, read: measured here: combo with cisplatin IC20, at 0.5 µM.
The mark [23] stands for this setting: cisplatin combination, at 0.5 µM.
Where [24] appears, read: measured here: BGB IC40 combination 0.05 uM, at 0.05 µM.
The mark [25] stands for this setting: measured here: BGB IC40 combination, at 0.05 µM.
[26] abbreviates: measured here: with BGB IC20 combination, at 0.5 µM.
The mark [27] stands for this setting: measured here: with cisplatin IC20 combination, at 0.5 µM.

Where “and” joins values, the source holds several entries; their conditions need not be identical. Identical values can stand only once. Calls of active or inactive are those of the source. Cut-off read from the data, not from the text of the source, unless noted: active = inhibition above about 80%; inactive = the rest.

By inhibition is commonly meant the change of the read-out against control, counted positive when it falls. On to `NC(=O)NO`, for which the inhibition was 5.4% (inactive) in experiment [1] (at 0.5 µM); 5.3% in experiment [1] (setting [11]); -10.2% in experiment [1] (setting [12]); 11.7% (inactive) in [2] (at 0.5 µM); 8.29% in experiment [2] (setting [13]); 17% in [2] (setting [14]). The inhibition is -8.14% (inactive) in experiment [3] (at 0.5 µM); -5.6% in [3] (setting [15]); -2.86% in experiment [3] (setting [16]); -19.6% in [3] (setting [17]); 19.7% in [3] (setting [18]); 13.1% in [4] (setting [19]). Besides, the inhibition in [4] (at 0.5 µM) is 4.57% (inactive); in experiment [4] (setting [20]), 15.7%; in [5] (at 0.5 µM), -3.17% (inactive); in experiment [5] (setting [21]) it was -6.58%; in experiment [5] (setting [22]), 5.32%; in experiment [6] (at 0.5 µM), 3.97% (inactive). The inhibition in [6] (setting [23]) is 0.756%; in experiment [6] (cisplatin combination, at 5 µM) it was -27.3%; in experiment [6] (setting [24]) it was 10.1%; in [6] (single agent, at 5 µM), 1.06%; in experiment [7] (at 0.5 µM), 12.5% (inactive); in [7] (cisplatin combo, at 5 µM), 15.7%. Besides, the inhibition in experiment [7] (setting [25]) was -13.6%; in [7] (setting [13]), 28.2%; in [7] (single agent, at 5 µM), -32.4%; in [8] (at 0.5 µM) it was -15.5% (inactive); in [8] (setting [26]), 6.18%; in experiment [8] (setting [27]), -26.4%. For the same compound, the inhibition is -10.2% in [8] (single agent, at 0.05 µM) and -5.37% in experiment [8] (single agent, at 5 µM).
As to `CC(=O)NS(=O)(=O)c1ccc(N)cc1`, the log fold change Tl+ flux was -0.0156 (inactive) in [9] and 0.00907 (inactive) in [10].
In the case of `O=c1c(-c2ccc(O)cc2)coc2cc(O)cc(O)c12`, the inhibition in experiment [1] (at 0.5 µM) is -11.2% (inactive) and 6.51% (inactive); in [1] (setting [11]) it was -19.6% and -14.9%; in experiment [1] (setting [12]), -41.2% and -9.05%; in experiment [2] (at 0.5 µM), -21.6% (inactive) and -9.3% (inactive); in experiment [2] (setting [13]), -19.9% and -5.5%; in experiment [2] (setting [14]), 2.54% and -37.8%. In addition, the inhibition in experiment [3] (at 0.5 µM) was -10.3% (inactive) and -13.9% (inactive); in experiment [3] (setting [15]), -9.11% and -11.4%; in experiment [3] (setting [16]), -2.8% and 13.3%; in [3] (setting [17]), -11% and -29.3%; in experiment [3] (setting [18]), -8.45% and 5.18%; in experiment [4] (setting [19]), 16.4% and 33.4%. Further, the inhibition in [4] (at 0.5 µM) was -10.6% (inactive) and 4.64% (inactive); in experiment [4] (setting [20]), 5.85% and 47.6%; in experiment [5] (at 0.5 µM), -1.4% (inactive) and 12.1% (inactive); in [5] (setting [21]), 14% and 8.3%; in experiment [5] (setting [22]), -16.8% and 13.7%; in experiment [6] (at 0.5 µM), -13.6% (inactive) and -23.4% (inactive). Also, the inhibition in [6] (setting [23]) is -26.2% and 3.79%; in experiment [6] (cisplatin combination, at 5 µM), 1.19% and 21.5%; in [6] (setting [24]), -40.6% and -5.57%; in experiment [6] (single agent, at 5 µM), -5.08% and 6.68%; in experiment [7] (at 0.5 µM), 0.59% (inactive) and -8.25% (inactive); in experiment [7] (cisplatin combo, at 5 µM), -43.5% and 11.5%. In addition, the inhibition in experiment [7] (setting [25]) was -4.72% and -2.4%; in experiment [7] (setting [13]), 13.5% and -9.76%; in experiment [7] (single agent, at 5 µM), -12.8% and -12.2%; in [8] (at 0.5 µM) it was -44.2% (inactive) and 5.21% (inactive); in experiment [8] (setting [26]), -31% and 18.3%; in [8] (setting [27]), -53.3% and -3.63%. Further, the inhibition is -62.4% and -21.3% in experiment [8] (single agent, at 0.05 µM); -46.3% and 9.19% in [8] (single agent, at 5 µM).
Turning to `CN(C)/N=N/c1nc[nH]c1C(N)=O`, the inhibition in [1] (at 0.5 µM) is 18.9% (inactive) and 3.21% (inactive); in experiment [1] (setting [11]) it was 0.064% and -13.3%; in [1] (setting [12]) it was 3.6% and -43.6%; in experiment [2] (at 0.5 µM), 10.1% (inactive) and -20.6% (inactive); in experiment [2] (setting [13]), 14.2% and -25.1%; in experiment [2] (setting [14]) it was -36.9% and -16%. Besides, the inhibition is 1.6% (inactive) and -18.5% (inactive) in experiment [3] (at 0.5 µM); 7.15% and -18% in experiment [3] (setting [15]); 1.32% and -19% in [3] (setting [16]); 0.111% and -24.2% in [3] (setting [17]); -5.49% and -14.5% in experiment [3] (setting [18]); 47.3% and 36.9% in [4] (setting [19]). Also, the inhibition in [4] (at 0.5 µM) is 15.9% (inactive) and 4.03% (inactive); in [4] (setting [20]), 53.7% and 25.2%; in experiment [5] (at 0.5 µM) it was -0.79% (inactive) and 0.55% (inactive); in experiment [5] (setting [21]), -3.87% and 2.32%; in experiment [5] (setting [22]) it was -4.67% and -1.77%; in experiment [6] (at 0.5 µM), -1.62% (inactive) and -14.7% (inactive). In addition, the inhibition was -8.23% and -62.9% in experiment [6] (setting [23]); 1.87% and -8.42% in experiment [6] (cisplatin combination, at 5 µM); 46.6% and -5.42% in experiment [6] (setting [24]); -9.68% and -13.7% in experiment [6] (single agent, at 5 µM); -1.34% (inactive) and -9.83% (inactive) in [7] (at 0.5 µM); 6.92% and -42.9% in experiment [7] (cisplatin combo, at 5 µM). For the same compound, the inhibition in experiment [7] (setting [25]) was -11.2% and -7.61%; in experiment [7] (setting [13]) it was 10.1% and -9.31%; in experiment [7] (single agent, at 5 µM), 3.33% and -8.99%; in experiment [8] (at 0.5 µM), -2.87% (inactive) and -54.9% (inactive); in experiment [8] (setting [26]), -14.8% and -42.6%; in [8] (setting [27]), 0.906% and -63.6%. Moreover, the inhibition is -1.35% and -67.8% in [8] (single agent, at 0.05 µM); 10.4% and -50.2% in experiment [8] (single agent, at 5 µM).
For `O=C1c2cccc3c2[C@H](CCC3)CN1[C@@H]1CN2CCC1CC2`, the log fold change Tl+ flux in [9] was 0.0472 (inactive); in experiment [10] it was 0.0342 (inactive).
`Cc1nccn1CC1CCc2c(c3ccccc3n2C)C1=O` (stereo unspecified): the log fold change Tl+ flux in experiment [9] was 0.0107 (inactive) and 0.024 (inactive); in experiment [10], 0.000378 (inactive) and -0.0486 (inactive).
As to `CC(N)C12CC3CC(CC(C3)C1)C2` (stereo unspecified), the inhibition in experiment [1] (at 0.5 µM) is -6.71% (inactive); in experiment [1] (setting [11]), -27.7%; in experiment [1] (setting [12]), -16.3%; in experiment [2] (at 0.5 µM), -18.8% (inactive); in [2] (setting [13]), -16.8%; in experiment [2] (setting [14]) it was -59.2%. For the same compound, the inhibition in experiment [3] (at 0.5 µM) was -35.4% (inactive); in experiment [3] (setting [15]) it was -21.6%; in experiment [3] (setting [16]), -29.1%; in experiment [3] (setting [17]) it was -60.5%; in experiment [3] (setting [18]) it was -34.4%; in experiment [4] (setting [19]) it was -31.1%. Further, the inhibition was -16.9% (inactive) in experiment [4] (at 0.5 µM); 2.74% in experiment [4] (setting [20]); -10.5% (inactive) in experiment [5] (at 0.5 µM); -8.28% in experiment [5] (setting [21]); -5.35% in [5] (setting [22]); -35.2% (inactive) in experiment [6] (at 0.5 µM). The inhibition is -18.2% in experiment [6] (setting [23]); -3.55% in experiment [6] (cisplatin combination, at 5 µM); 9.42% in experiment [6] (setting [24]); -34.6% in experiment [6] (single agent, at 5 µM); -21.2% (inactive) in experiment [7] (at 0.5 µM); -32.4% in [7] (cisplatin combo, at 5 µM). Moreover, the inhibition in [7] (setting [25]) was -22.9%; in [7] (setting [13]), -18.2%; in experiment [7] (single agent, at 5 µM) it was -26.9%; in experiment [8] (at 0.5 µM), -36.2% (inactive); in [8] (setting [26]) it was -19.2%; in experiment [8] (setting [27]), -48%. Besides, the inhibition in experiment [8] (single agent, at 0.05 µM) was -83.2%; in experiment [8] (single agent, at 5 µM), 0.3%. The log fold change Tl+ flux in [9] is 0.00103 (inactive); in experiment [10], 0.0203 (inactive).

The values are drawn from PubChem BioAssay.
